Compound activity deposited in PubChem by National Center for Advancing Translational Sciences (NCATS).
Compounds with a hit are over-represented: about 18% of the library has one in this group of screens.
DT40 TDP1 CPT – DT40-hTDP1 cell growth loss with CPT; chicken DT40 Tdp1-/-;hTDP1 cells + 20 nM CPT, ATP luminescence, 48 h; Potency, µM (doses to about 46.2 µM), inactives show at the highest dose activity change, negative = growth inhibition, hits mostly inhibitors; 420,000 compounds, 12% hits; AID 686979; further: potency means the concentration at half of the fitted maximal effect; on the % scale 0 is the no-effect control and ±100 the full control effect; nearly all actives have a fitted effect of over 55% in size
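Cell growth measured by CellTiter-Glo luminescence after a minimum 48 h, 37 C compound exposure with 20 nM CPT in Tdp1-knockout DT40 cells stably expressing hTDP1, seeded 400/well; qHTS titration format.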
TDP1 block – blocks human tyrosyl-DNA phosphodiesterase 1. AID 485290. 350,000 compounds, 0.28% hits. recombinant TDP1, AlphaScreen DNA substrate cleavage. Potency, µM (doses to about 130 µM), for the others: at the top dose activity change, negative = inhibition, hits mostly inhibitors. Q9NUW8; further: potency means the concentration at half of the fitted maximal effect; on the % scale 0 is the no-effect control and ±100 the full control effect; nearly all actives have a fitted effect of over 40% in size
Target sequence (Q9NUW8 whole entry, looked up): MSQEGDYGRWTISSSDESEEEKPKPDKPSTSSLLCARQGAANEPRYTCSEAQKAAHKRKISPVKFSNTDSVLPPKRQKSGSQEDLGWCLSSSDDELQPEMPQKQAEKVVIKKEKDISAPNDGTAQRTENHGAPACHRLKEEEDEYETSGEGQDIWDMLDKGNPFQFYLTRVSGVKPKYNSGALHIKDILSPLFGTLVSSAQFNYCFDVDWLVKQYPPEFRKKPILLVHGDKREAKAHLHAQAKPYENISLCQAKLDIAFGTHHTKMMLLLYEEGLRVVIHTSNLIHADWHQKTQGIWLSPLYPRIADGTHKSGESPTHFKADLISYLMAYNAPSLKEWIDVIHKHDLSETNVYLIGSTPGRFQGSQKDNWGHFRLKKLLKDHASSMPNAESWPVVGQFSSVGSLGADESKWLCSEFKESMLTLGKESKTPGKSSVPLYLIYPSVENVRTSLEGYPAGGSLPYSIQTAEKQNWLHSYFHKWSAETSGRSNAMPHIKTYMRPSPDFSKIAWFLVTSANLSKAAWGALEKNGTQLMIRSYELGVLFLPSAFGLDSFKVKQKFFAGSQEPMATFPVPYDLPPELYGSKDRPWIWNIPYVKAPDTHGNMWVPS
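Compounds were preincubated with Tdp1 (1 nM final) for 15 min at room temperature before substrate (15 nM final) started a 5 min reaction; beads (10 ug/ml final) were then added for 10 min before AlphaScreen detection.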
TDP1 cell noCPT – qHTS for Inhibitors of human tyrosyl-DNA phosphodiesterase 1 (TDP1): qHTS in cells in absence of CPT; DT40 Tdp1-/- hTDP1 cells, no CPT, ATP luminescence, 48 h; 420,000 compounds, 15% hits; Potency, µM (titrated, usually from 46.2 µM), for the others: at the highest dose activity change, negative = growth inhibition, usual class: inhibitors; further: potency means the concentration at half of the fitted maximal effect; on the % scale 0 is the no-effect control and ±100 the full control effect; nearly all actives have a fitted effect of over 55% in size
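Growth of hTDP1-complemented DT40 Tdp1-knockout cells is measured by ATP luminescence after at least 48 hr compound exposure at 37 °C, with DMSO substituting for the 20 nM CPT used in the parallel screen.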
TGFb SMAD3 inh – blocks TGF-b signaling; HepG2 CAGA-GFP TGF-b/SMAD3 reporter, GFP fluorescence, 18 h; TGF-beta stimulated, 500 pg/mL final; Potency, µM (series often up to 46.1 µM), for the others: top-dose activity, negative = inhibition, hits mostly inhibitors; AID 588855; 410,000 compounds, 1.2% hits; further: potency means the concentration at half of the fitted maximal effect; on the % scale 0 is the no-effect control and ±100 the full control effect; nearly all actives have a fitted effect of over 65% in size
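GFP signal (ex488/em500-530) from TGF-beta-stimulated HEPG2 CAGA-GFP cells, 500 pg/mL final, 18 h at 37 degrees C in DMEM plus 1% FBS, normalized to unstimulated and DMSO-stimulated controls.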
HepG2 tox-1 – counter-screen for TGF-b inhibitors: cytotoxicity in HepG2 cells | 410,000 compounds, 0.76% hits | HepG2 CAGA-GFP viability, ATP luminescence, 18 h | Potency, µM (highest dose often 46.1 µM), without a hit: at the top dose activity change, negative = cytotoxicity, actives largely listed as cytotoxic | AID 588856; further: potency means the concentration at half of the fitted maximal effect
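HepG2 CAGA-GFP cells (1000/well, DMEM with 1% FBS) received compound, then TGF-beta at 500 pg/mL final, and were incubated 18 hours at 37 degrees C. Viability was read by CellTiter-Glo luminescence. Media-only wells were set as complete cell-killing and DMSO as no toxicity.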
IL1B secr inh – inflammasome signaling inhibition, IL-1 beta readout | AID 743279 | 360,000 compounds, 4.7% hits | THP-1 LPS/ATP IL-1B secretion, AlphaLISA, 16 h; stronger effect = lower value | activity change, % at 57.5 µM; in the data active means activity change below about -50%; inconclusive means mostly about -30% to -49%; further: on the % scale 0 is the no-effect control and ±100 the full control effect
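Secreted IL-1B measured by AlphaLISA bead assay after 16 h compound exposure of THP-1 cells; compounds (final up to 57.5 uM) added 1 h before LPS (250 ng/mL) and ATP (1.25 mM) stimulation; lower signal means less secretion.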
TGFb confirm – confirmation of TGF-b signaling inhibitors in HepG2 reporter cells; shares compounds with TGFb SMAD3 inh; HepG2 CAGA-GFP TGF-b reporter, GFP fluorescence, 18 h; cells stimulated with TGF-beta, 500 pg/mL; Potency, µM (doses to about 46.1 µM), without a hit: top-dose activity, negative = inhibition, usual class: inhibitors; 1,600 compounds, 63% hits; AID 720534; further: potency means the concentration at half of the fitted maximal effect; on the % scale 0 is the no-effect control and ±100 the full control effect; nearly all actives have a fitted effect of over 65% in size
HepG2 tox-2 – HepG2 cytotoxicity, TGF-b inhibitor counterscreen. shares compounds with TGFb SMAD3 inh. HepG2 CAGA-GFP viability, ATP luminescence, 18 h; cells stimulated with TGF-beta, 500 pg/mL. Potency, µM (titrated, usually from 46.1 µM), inactives show at the top dose activity, negative = cytotoxicity, hits mostly inhibitors. 1,600 compounds, 27% hits. AID 720535; further: potency means the concentration at half of the fitted maximal effect; on the % scale 0 is the no-effect control and ±100 the full control effect; nearly all actives have a fitted effect of over 70% in size
CCL64 TGFb inh – TGF-b inhibition, CCL64 orthogonal assay; Potency, µM (doses to about 46.1 µM), inactives show top-dose activity, negative = inhibition, actives largely listed as inhibitors; 1,600 compounds, 41% hits; shares compounds with TGFb SMAD3 inh; CCL64 CAGA-GFP reporter, TGF-b stimulated, GFP fluorescence, 18 h; further: potency means the concentration at half of the fitted maximal effect; nearly all actives have a fitted effect of over 65% in size
TGFb COP inh – TGF-b inhibition validated with COP promoter. shares compounds with TGFb SMAD3 inh. HepG2 COP-GFP TGF-b reporter, GFP fluorescence, 18 h; cells stimulated by added recombinant TGF-beta. Potency, µM (top dose mostly 46.1 µM), for inactives: at the highest dose activity, negative = inhibition, actives largely listed as inhibitors. 1,600 compounds, 3% hits. AID 720537; further: potency means the concentration at half of the fitted maximal effect; nearly all actives have a fitted effect of over 70% in size
An asterisk follows results filed as active; u = inconclusive; x = no result shown; [ ] = remark or other dose. Unless noted, the call rests on the fitted dose curve; in most records, active means well fitted curve in the direction sought with a large enough effect; inconclusive means small, poorly fitted or top-dose-only effect, or another doubt; inactive means no such curve, though single readings can be large; an effect the other way counts as inactive or inconclusive.

SMILES | DT40 TDP1 CPT | TDP1 block | TDP1 cell noCPT | TGFb SMAD3 inh | HepG2 tox-1 | IL1B secr inh | TGFb confirm | HepG2 tox-2 | CCL64 TGFb inh | TGFb COP inh
Cc1noc(C)c1-c1cc(NCCN2CCOCC2)ncn1 | 0% | x | -25% | x | x | x | x | x | x | x
CCCNC(=O)c1ccc(N2CCC3(CC2)CC(c2cccc(Br)c2)=NO3)c(NC(=O)c2ccc(Cl)c([N+](=O)[O-])c2)c1 | -15% | -2% | -21% | u | 5% | 25 | x | x | x | x
O=[N+]([O-])c1ccc(N/N=C/c2cccnc2)cc1 | 5.8µM* | x | 6.5µM* | 10µM* | -14% | -17 | 10µM* | u | 5% | 27%
O=[N+]([O-])c1cccc2c(N3CCCC3)ccnc12 | 8.2µM* | -5% | 8.2µM* | 7.1µM* | 5.6µM* | -64* | 7.3µM* | 16µM* | u | u
COc1ccc(C(CNC(=O)c2ccc(C)o2)N2CCOCC2)cc1 (centres undefined) | 7% | 5% | -1% | -10% | -1% | 10 | x | x | x | x
O=C1NC(c2cccc3ccccc23)Nc2ccccc21 (centres undefined) | 0.58µM* | x | 0.92µM* | 3.5µM* | -29% | 39 | 2.6µM* | u | 6.5µM* | 8%
COc1cccc(C(C)(O)c2nc(-c3cncnc3)cs2)c1 (centres undefined) | u | x | u | 4% | 15% | 43 | x | x | x | x
O=C(Oc1c(CN2CCOCC2)cc(Cl)c2cccnc12)c1ccccc1Br | 4.6µM* | 8% | 4.6µM* | 3.2µM* | -136% | 105 | -11% | u | u | 1%
COC(=O)c1ccc(CNC(=O)C2CCC(=O)N(CCc3ccccn3)C2)cc1 (centres undefined) | 25% | x | -3% | 8% | -9% | -13 | x | x | x | x
Cc1cccc(CNc2ccc(C(CC(N)=O)NC(=O)Cc3cccc4ccccc34)cc2[N+](=O)[O-])c1 (centres undefined) | u | 1% | u | u | -17% | 8 | u | u | 1.6µM* | -25%
O=C1NC[C@H](c2ccccc2)OC(=O)[C@@H](Cc2ccc(F)cc2)CC/C=C/C[C@H]1CC(=O)N(CCO)Cc1ccccc1 | 13µM* | 3% | 12µM* | 11µM* | x | -2 | 21µM* | x | u | 53%
CCOC(=O)C1=C[C@@H](C(C)(C)C)N(S(=O)(=O)c2ccc(OC)cc2)[C@H]1c1ccccc1 | 18µM* | x | u | 11µM* | -20% | -22 | 9.2µM* | -29% | -29% | -3%
CC1CCN(CCCNC(=O)c2ccc(Cn3c(=S)[nH]c4ccc(Br)cc4c3=O)cc2)CC1 | x | 5% | x | x | x | x | x | x | x | x
O=C(c1cc(-c2ccccc2Cl)nc2ccc(Br)cc12)N1CCN(c2ccccn2)CC1 | u | x | u | u | -27% | -29 | -30% | u | u | 11%
CC(=O)c1c(N2CCOCC2)nc(=S)n(-c2ccccc2)c1C | -6% | 6% | -5% | -5% | 2% | 24 | x | x | x | x
NC(=O)CC(NC(=O)Cc1cccc2ccccc12)c1ccc(N2CCc3ccccc3C2)c([N+](=O)[O-])c1 (centres undefined) | 16µM* | 5% | u | 13µM* | -25% | u | u | u | u | 45%
O=S(=O)(Nc1ccc(C(O)(C(F)(F)F)C(F)(F)F)cc1)c1cccc2cccnc12 | 16µM* | x | 23µM* | 18µM* | -30% | -12 | 15µM* | -21% | -25% | 40%
O=C1Nc2cc(Cl)ccc2C1(N1CCNCC1)C(F)(F)F (centres undefined) | u | 7% | u | 16% | -35% | 16 | x | x | x | x
Cc1cccc(C)c1N(CC(O)Cn1c2ccccc2c2ccccc21)S(C)(=O)=O (centres undefined) | u | 1% | u | 10µM* | -69% | -22 | 23µM* | u | 23µM* | 63%
Cc1nc2cnc(Oc3cccc(Cl)c3)nc2n(CCc2ccccc2)c1=O | -18% | x | u | x | x | x | x | x | x | x
Cc1cc(C)c2c(=O)cc(C(=O)Nc3c(C)n(C)n(-c4ccccc4)c3=O)oc2c1 | 6% | 5% | -22% | -9% | 17% | x | x | x | x | x
CC(NC(=O)CSc1nnnn1C1CC1)c1ccccc1Br (centres undefined) | -9% | 0% | -20% | 7% | 1% | 5 | x | x | x | x
Cc1cc(C)cc(NC(=S)/C(=C(\[O-])c2ccc(Cl)cc2Cl)[n+]2ccccc2)c1 | u | 5% | -26% | 0% | -14% | 16 | x | x | x | x
O=C1N[C@@H](Cc2c[nH]c3ccccc23)COC(=O)[C@@H](Cc2ccc(F)cc2)CC/C=C/C[C@@H]1CC(=O)N(CCO)Cc1ccccc1 | u | 4% | 26µM* | 8.9µM* | -2% | -60* | 5.8µM* | -8% | u | 21%
Cc1cccc(-c2nc(CN3CCN(Cc4cccc(F)c4)CC3)c(C)o2)c1 | u | x | u | u | -29% | 22 | x | x | x | x
CCOC(=O)C1=C[C@@H](C(C)(C)C)N(S(=O)(=O)c2ccc([N+](=O)[O-])cc2)[C@H]1c1ccccc1 | u | x | u | u | -15% | 0 | u | -3% | u | -1%
COc1cccc(CNC(=O)c2cc(=O)[nH]c3ccc(S(=O)(=O)N4CCCC4)cc23)c1 | 1% | 5% | 11% | -1% | -5% | x | x | x | x | x
